Screening data as filed in PubChem.
Shown are actives, neighbours in structure and some others; about 4% of the full set was active somewhere.
FBA Mtb inh = inhibits M. tuberculosis FBA enzyme | purified M. tuberculosis FBA, fluorescence read-out | AID 588726 | P9WQA3 | inhibition, % at 1 µM | 360,000 compounds, 2.3% hits;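 also: 0% = vehicle and 100% = reference inhibitor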
Rv3671c protease = inhibitors of M. tuberculosis serine protease Rv3671c. P9WHR9. inhibition, % at 5.96 µM. 320,000 compounds, 0.048% hits. AID 2606; in the data active = inhibition above about 38%;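 also: extracellular domain of Rv3671c used as enzyme; 0% = enzyme with DMSO and 100% = no enzyme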
Mtb UGM inh = inhibitors of M. tuberculosis UDP-galactopyranose mutase; purified UGM, fluorescence polarization probe displacement; AID 504406; 320,000 compounds, 0.06% hits; inhibition, % at 10 µM; P9WIQ1; in the data active = inhibition above about 10%, passing the limit was not always enough; inconclusive = no clear call, values can overlap the other calls
Target sequence (P9WIQ1 whole entry, looked up): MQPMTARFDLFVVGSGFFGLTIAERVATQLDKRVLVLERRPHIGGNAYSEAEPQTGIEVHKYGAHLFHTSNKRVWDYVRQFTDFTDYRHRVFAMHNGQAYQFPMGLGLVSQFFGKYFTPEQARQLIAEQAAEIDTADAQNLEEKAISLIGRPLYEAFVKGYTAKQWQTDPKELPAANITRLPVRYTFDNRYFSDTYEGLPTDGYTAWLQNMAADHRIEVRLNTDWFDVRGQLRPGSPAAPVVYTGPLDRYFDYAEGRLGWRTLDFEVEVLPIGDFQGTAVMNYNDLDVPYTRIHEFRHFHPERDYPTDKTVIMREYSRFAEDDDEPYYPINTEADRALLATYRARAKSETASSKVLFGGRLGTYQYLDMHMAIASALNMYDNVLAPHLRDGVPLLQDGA
GDH-TPI counter-1 = counter-screen for M. tuberculosis FBA inhibitors: GDH-TPI coupled enzymes. 360,000 compounds, 1.2% hits. AID 588335. inhibition, % at 4.8 µM. GDH-TPI coupled enzyme counterscreen, NADH absorbance; in the data active = inhibition above about 30%;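 also: 0% = DMSO wells and 100% = wells lacking the enzyme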
RecA intein inh = Mtb RecA intein splicing inhibition | cell-free RecA intein splicing, fluorescence | inhibition, % (no concentration beside the values) | AID 2221 | 290,000 compounds, 0.75% hits; in the data active = inhibition above about 30%; inconclusive = no clear call, values can overlap the other calls;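 also: 0% = vehicle wells and 100% = reference inhibitor control wells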
Mtb bLac sens = beta-lactam sensitization of Mtb H37Rv; M. tuberculosis H37Rv growth with meropenem, percent inhibition; inhibition, % at 25 µM; 330,000 compounds, 0.27% hits; call rule not given here;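 also: growth measured after seven days incubation then overnight dye step; 0% = bacteria only wells and 100% = bacteria with antibiotic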
Mtb FBA confirm = confirmation of M. tuberculosis fructose-bisphosphate aldolase inhibitors; shares compounds with FBA Mtb inh; purified M. tuberculosis FBA, fluorescence read-out; inhibition, % at 1 µM; 5,600 compounds, 78% hits;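 also: 0% = vehicle wells and 100% = reference inhibitor wells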
GDH-TPI counter-2 = GDH-TPI inhibition counter-screen for FBA inhibitors. shares compounds with FBA Mtb inh. GDH-TPI coupled enzyme counterscreen, fluorescence. inhibition, % at 1 µM. 5,600 compounds, 81% hits; in the data active = inhibition above about 10%
* hit, by the source's call; ? = inconclusive; nt = no result given; + = active, no number. Rule as the data show it, unless noted: active = inhibition above about 27%; inactive = the rest.

SMILES | FBA Mtb inh | Rv3671c protease | Mtb UGM inh | GDH-TPI counter-1 | RecA intein inh | Mtb bLac sens | Mtb FBA confirm | GDH-TPI counter-2
CCCn1nnnc1SCC(=O)N1CCOCC1 | 0 | -7 | -2 | 1 | 2 | -4 | nt | nt
Nc1nccc(/C=C/c2c(Cl)cccc2Cl)n1 | 14 | -1 | -7 | 16 | 2 | -8 | nt | nt
Fc1ccccc1-c1nc2nc3ccccc3nc2n1CC1CCCO1 (centres undefined) | 60* | 3 | 0 | 59* | 2 | -5 | -2 | -3
Cc1cc(=O)oc2cc(NC(=O)c3ccccc3Cl)ccc12 | 96* | -5 | 0 | 22 | -1 | 25 | 0 | 0
COc1ccc(CNC(=O)C(=O)NCC2OCCCN2S(=O)(=O)c2cccs2)cc1 (centres undefined) | 2 | 5 | -3 | 3 | -2 | -1 | nt | nt
CN(C(=O)Nc1ccccc1)C1CCCc2ccccc21 (centres undefined) | -2 | -1 | -1 | 14 | 2 | -1 | nt | nt
Nc1ccc(-c2nc3cc(N)ccc3o2)cc1 | 37* | -11 | 1 | 34* | -4 | 4 | 81* | 51*
CCOc1ccc(C(=O)NCC2CCCO2)cc1OCC (centres undefined) | 0 | 4 | -3 | -1 | -2 | -6 | nt | nt
COc1ccccc1CCN=C(N)NS(=O)(=O)c1ccccc1F | 51* | 5 | 5 | 3 | 5 | 7 | + | 175*
C#CCSc1nc(-c2cccs2)ccc1C#N | 36* | 3 | -1 | 26 | 3 | -4 | 51* | 46*
Cc1cc(C(=O)O)ccc1-c1ccc(/C=C2\NC(=O)N(Cc3ccc(F)cc3)C2=O)o1 | 2 | 1 | 1 | -1 | -12 | 88 | nt | nt
COc1ccc(NC(=O)c2cc(C3CCCCN3S(=O)(=O)c3ccc(F)cc3F)on2)c(C)c1 (centres undefined) | 0 | nt | nt | -3 | nt | nt | nt | nt
Nc1cc(Cl)ccc1C(=O)OCC(=O)N1CCOCC1 | 44* | -9 | -3 | 9 | 0 | 3 | 63* | 53*
Nc1cc(Cl)ccc1C(=O)OCC(=O)N1CCCC1 | 59* | 8 | -5 | 5 | 0 | 5 | 93* | 84*
CCc1cc2c(CN3CCN(Cc4ccccc4)CC3)cc(=O)oc2cc1O | 97* | nt | 1 | 7 | -158 | 93 | 113* | 93*
CCOc1cc(C2C3=C(CCCC3=O)N(CCC(=O)O)C3=C2C(=O)CCC3)ccc1OS(=O)(=O)c1ccc(C)cc1 | 79* | -12 | 2 | 9 | -375 | 4 | 83* | 72*
CCn1c2ccccc2c2cc(/C=N/n3c(C)nnc3C)ccc21 | 40* | -3 | 0 | 26 | nt | -6 | 62* | 48*
CCOC(=O)c1[nH]c2ccc(OC)cc2c1NC(=O)c1ccccc1C(=O)O | 30* | 5 | -1 | 1 | -4 | -6 | 31* | 31*
C[C@]1(CO)CCC[C@@]2(C)C1CC[C@@H](CO)[C@@H]2CCc1ccoc1 (some centres undefined) | -1 | -5 | 2 | 6 | 3 | 5 | nt | nt
COc1cc(/C=C/c2nc3ccccc3c(=O)n2-c2ccccc2O)ccc1O | -5 | -5 | -7 | 24 | 3 | 10 | nt | nt
C=C(C)COc1ccc(C2NC(=O)c3ccccc3O2)cc1OCC (centres undefined) | 5 | nt | -1 | 9 | -1 | -4 | nt | nt
CC(C)(CNC(=O)CCC1CCCC1)CNC(=O)CCC1CCCC1 | 0 | -6 | -2 | 0 | 5 | -12 | nt | nt
CCC(C)c1c(NS(=O)(=O)c2ccc(C)cc2)o[nH]c1=O (centres undefined) | -1 | nt | nt | -9 | nt | nt | nt | nt
O=c1cc(C(F)(F)F)c2sc(N3CCCCC3)nc2[nH]1 | 86* | 1 | -2 | 20 | -103 | nt | 162* | 125*
O=S(=O)(NC1CCN(S(=O)(=O)c2ccc3c(c2)OCCO3)C1)c1c(F)cccc1F (centres undefined) | 0 | -9 | 0 | -6 | nt | -18 | nt | nt
SMILES | FBA Mtb inh | Rv3671c protease | Mtb UGM inh | GDH-TPI counter-1 | RecA intein inh | Mtb bLac sens | Mtb FBA confirm | GDH-TPI counter-2
CCC(=O)NC(c1ccco1)c1cc(Cl)c2ccccc2c1O (centres undefined) | 30* | -3 | 1 | 12 | nt | 2 | 79* | 56*
O=C1c2cccc3c([N+](=O)[O-])ccc(c23)C(=O)N1c1ccccn1 | 0 | -2 | 3 | 23 | -33 | 100 | nt | nt
O=C(/C=C/c1cccc(Br)c1)c1ccc2c(c1)OCO2 | 2 | -7 | -1 | 9 | 9 | 86 | nt | nt
Cc1cc(SCC2=NNC(=O)C2)c(Cl)cc1Cl | -1 | -26 | -3 | 6 | nt | -4 | nt | nt
N#Cc1ccccc1S(=O)(=O)NC(=O)[C@H]1O[C@@H](n2cnc3c(N)ncnc32)[C@H](O)[C@@H]1O | 2 | nt | nt | nt | nt | nt | nt | nt
CCC1CCCCN1Cc1c(O)ccc2c(=O)c(-c3ccccc3OC)coc12 (centres undefined) | 83* | -1 | 0 | 8 | -1 | -1 | 43* | 31*
Cc1ccc(C(=O)N/N=C/c2ccc(-c3cccc(Cl)c3)o2)cn1 | 1 | 6 | 0 | 28 | -4 | 62 | nt | nt
Fc1ccccc1/C=N/n1cc(-c2ccccc2)[nH]c1=S | 51* | 2 | -1 | -2 | 2 | -4 | 137* | 127*
O=C1N=C(N2CCN(c3ccccc3)CC2)S/C1=C/c1cccs1 | 34* | 0 | 4 | 26 | 7 | 66 | 6 | -8
CC(C)c1c(C(=O)N/N=C/c2cccs2)nnn1-c1nonc1N | 0 | 1 | 1 | 24 | -2 | 1 | nt | nt
COCCCn1c(C(=O)NCCC2=CCCCC2)cc2c(=O)n3ccccc3nc21 | 47* | 10 | -1 | 2 | 0 | 10 | 48* | 36*
CC(C)Cn1c(/C=C/c2ccccc2)nc2ccccc21 | 78* | -8 | 2 | 39* | -2 | 62 | 92* | 67*
CC(C)Cc1nnc(NC(=O)C2=COCCO2)s1 | 3 | -1 | 0 | 9 | nt | -2 | nt | nt
CC1CN(S(=O)(=O)c2cccc(C(=O)N(CCc3ccccc3)Cc3ccccc3)c2)CC(C)O1 (centres undefined) | -1 | 2 | 1 | -4 | 7 | -7 | nt | nt
Cc1ccc(NC(=S)NC(=O)c2ccc(-c3ccc(Cl)cc3)o2)c(O)c1 | 2 | 2 | 2 | 16 | 1 | 12 | nt | nt
COc1ccc(-c2cc(C(F)F)nc(-n3nc(C)cc3C)n2)cc1 | 52* | 2 | 2 | 9 | -1 | nt | 63* | 44*
CCn1cc(C(=O)NCc2ccncc2)c(=O)c2cc(F)c(N3CCN(C(=O)c4ccco4)CC3)cc21 | 42* | -8 | -2 | 9 | -2 | 9 | 35* | 22*
Cc1ccc(NC(=O)Cn2c(O)c(N=NC(=O)c3ccncc3)c3ccccc32)cc1 | -9 | -9 | -2 | -1 | -1 | 0 | nt | nt
CCOc1ccc(-c2cc(C(=O)OC)nc3c2c(=O)n(C)c(=O)n3C)cc1 | 33* | 1 | 0 | 9 | -2 | 2 | 118* | 91*
O=C(CN1CCN(S(=O)(=O)c2ccc(Br)s2)CC1)N1CCCCC1 | 5 | -2 | -2 | 10 | nt | -11 | nt | nt
